Our source for the inhibition and cell count values is PubChem BioAssay.

Molecules are shown by their SMILES. The source made the active and inactive calls.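 The calls were made as follows: active = inhibition above 20% together with a positive visual image hit; inconclusive = visual image hit but inhibition not above 20%; inactive = no visual image hit.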

The test is described as follows: inhibitors of TNFa-induced NFkB p65 translocation, primary screen, imaging, HUVEC, MLSMR starter and 10KST1 sets (AID 438).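 Also: compound added about 3h40 before a 20 min TNFalpha stimulation.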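 As to inhibition: signal is the nuclear over cytoplasmic p65 intensity ratio per well.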 The note with it: HUVEC TNFa-induced p65 nuclear translocation; cell count: measured here: nuclei count (cytotoxicity indicator), at 2.08 µM; inhibition: at 2 µM, stronger effect = higher value, 0% TNFa-plus-vehicle, 100% no-TNFa wells.
In the case of `Cn1c(=O)cc(SCC(=O)NCc2cccnc2)c2ccccc21`, the inhibition is 2.8% (inactive) and the cell count came out at 634.

For the compound `CSc1ccc(-c2cc(=O)c3ccccc3o2)cc1`, the inhibition was -10.5% (inactive) and the cell count came to 620.

Take `Cn1c(C(=O)OC(C(=O)NC2CCCC2)c2cccnc2)cc2sccc21` (stereo not given): the inhibition is 4% (inactive) and the cell count stood at 495.

Regarding `C=CCSc1nnc(-c2ccc(Cl)cc2Cl)o1`, the inhibition was 0.2% (inactive) and the cell count was 400.

Regarding `COCc1nnc(SCC(=O)NC(C)c2ccccc2)n1-c1ccccc1` (stereo not given), the cell count stood at 308 and the inhibition was -1.1% (inactive).

On to `Cc1nc2ccc(F)cc2cc1C(=O)NCC1CCCO1` (stereo not given), for which the inhibition was -8.7% (inactive) and the cell count came to 421.

On to `COc1ccc(OCCOC(=O)c2cccc(-n3cnnn3)c2)cc1`, for which the cell count came out at 289 and the inhibition was 4.4% (inactive).

Take `Cc1occc1-c1nnc(SCC(=O)N2CCOCC2)n1Cc1ccco1`: the cell count came out at 382 and the inhibition is 3% (inactive).

On to `COc1ccccc1C(=O)NCC(c1cccnc1)N(C)C` (stereo not given), for which the cell count came out at 776 and the inhibition was -2.2% (inactive).

On to `O=C1NC(=O)C(CC(=O)N(c2ccccc2)C2(C(=O)NC3CCCC3)CCCCC2)N1` (stereo not given), for which the inhibition is -1.1% (inactive) and the cell count is 384.

In the case of `CCOC(=O)N1CCN(C(=O)CN(Cc2ccccc2)S(=O)(=O)c2ccc(OC)c(C)c2)CC1`, the cell count amounted to 320 and the inhibition was -2.3% (inactive).

On to `O=C(CSc1nc2ccccc2o1)N1CCN(C(=O)c2ccco2)CC1`, for which the inhibition was -11.5% (inactive) and the cell count amounted to 595.

Regarding `c1cc2c(cc1C1CCCN1)OCCCO2` (stereo not given), the inhibition is -7.9% (inactive) and the cell count is 411.

Regarding `COCCNC(=O)C(c1ccc(C)o1)N(C(=O)c1snc(C(N)=O)c1N)c1ccc(C)cc1` (stereo not given), the inhibition is -3.6% (inactive) and the cell count amounted to 498.

Take `O=C(CN1CCN(Cc2ccccc2)CC1)NCC1COc2ccccc2O1` (stereo not given): the inhibition is -6.7% (inactive) and the cell count worked out at 531.

As for `Cc1nc2ccccc2nc1OCC(=O)Nc1cc(C(F)(F)F)ccc1N1CCOCC1`, the cell count came out at 410 and the inhibition was -5.6% (inactive).

With `O=C(COc1ccc(F)cc1)Nc1ccc(-n2cnnn2)cc1`, the cell count amounted to 568 and the inhibition is 1.1% (inactive).

In the case of `COc1ccc(N2CCN(C(=O)CSc3ccccc3)CC2)cc1`, the inhibition was -11.8% (inactive) and the cell count worked out at 393.

For `COC(=O)CCn1nnc(-c2ccc(C)cc2)n1`, the inhibition is 7.6% (inactive) and the cell count amounted to 390.

For the compound `COc1cccc(NC(=O)c2ccccc2NS(C)(=O)=O)c1`, the cell count is 328 and the inhibition was -6.5% (inactive).

In the case of `CN(CC(=O)Nc1cccnc1)S(=O)(=O)c1cc(Cl)ccc1Cl`, the cell count was found to be 448 and the inhibition was 12.5% (inactive).

As for `CC12CN3CCN(CC(C3)C1(O)CN1CCCCC1)C2` (stereo not given), the inhibition was 1.7% (inactive) and the cell count worked out at 305.

In the case of `CC1CC(C)CN(c2nc3c(c(=O)[nH]c(=O)n3C)n2CCCSc2nc3ccccc3s2)C1` (stereo not given), the inhibition was -4.3% (inactive) and the cell count was determined as 383.

As to `O=C(c1cccnc1)N1CCN(C(=O)c2ccccc2F)CC1`, the cell count is 343 and the inhibition is 1% (inactive).

In the case of `CCOc1nc(NCCC2=CCCCC2)nc(N2CCOCC2)n1`, the inhibition is 2.7% (inactive) and the cell count stood at 450.
